This is part of a sample that, as a whole, favours compounds with a hit. Of some 83,000 tested, about 20% had one in any assay.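 For each line, cells grew in 96-well plates with the test compound present at a single concentration for 48 hours.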 Unmarked numbers belong to inactive results. Calls of active or inactive are those of the source. Rule for the calls: active = growth percent below 10; inactive = the rest.
Columns and labels:
Experiment in all cases: NCI-60 one-dose screen, 48 h (100 = growth as untreated, 0 = no growth, -100 = all killed)
Conditions in all cases: 10 µM unless noted
[1] = tested on: T-47D breast
[2] = tested on: BT-549 breast
[3] = tested on: MDA-MB-435 melanoma
[4] = tested on: SW-620 colon
[5] = tested on: MCF7 breast
[6] = tested on: HCT-116 colon
[7] = tested on: HCC-2998 colon
[8] = tested on: KM12 colon

Row | Structure (SMILES) | growth [1] | growth [2] | growth [3] | growth [4] | growth [5] | growth [6] | growth [7] | growth [8]
1 | O=C(CCC(=O)N/N=C/c1ccccc1O)N/N=C/c1ccccc1O | 51.5% | 76.5% | 64.8% | 44.8% | 39.9% | 25.9% | 46% | 33%
2 | N#C/C(=C\c1ccc(Br)cc1)n1nnc2ccc(F)cc21 | 8.46% (active) | 1.54% (active) | -34.1% (active) | -48.4% (active) | 5.23% (active) | -75.3% (active) | -63.6% (active) | -24.7% (active)
3 | CCSc1nc(NC)c2cc(-c3ccc(C(F)(F)F)cc3)ccc2n1 | 91.4% | 94.4% | 102% | 105% | 92.8% | 96.9% | 111% | 103%
4 | O=C(CSc1nc2ccc([N+](=O)[O-])cc2[nH]1)Nc1ccc(F)cc1 | 16.6% | 65.2% | 53.1% | 86% | 62.1% | 54.7% | 75.7% | 64%
5 | O=S(=O)(Nc1ccc(Cl)cc1)c1ccc(-c2cnc(C3CC3)o2)cc1 | 22.6% | 51.8% | -3.04% (active) | 17.4% | 18.7% | 21.2% | 40.3% | 20.9%
6 | CCN(CC)CCCN1C(=O)c2c(c(C)c3c(oc4cc(O)ccc43)c2C)C1=O | 97.7% | 94.8% | -61.1% (active) | -36% (active) | -69.2% (active) | -76.4% (active) | -88.9% (active) | -59.3% (active)
7 | Nc1nc2c([nH]1)c1[nH]c3ccccc3c1c1[nH]c3ccccc3c21 | 32.4% | 64.6% | 1.06% (active) | -31.5% (active) | 13.6% | -47.9% (active) | -70.6% (active) | 39.5%
8 | C=C(C)[C@@H]1CC[C@]2(C(=O)N3CCN(C)CC3)CC[C@]3(C)[C@H](CC[C@@H]4[C@@]5(C)CC(=C/c6ccncc6)/C(=N/O)C(C)(C)[C@@H]5CC[C@]43C)[C@@H]12 | 71.9% | 82.7% | 86.6% | 72.8% | 66.8% | 56.1% | 82.7% | 72.1%
9 | O=C1C(Cl)=C(Nc2ccc(O)cc2)C(=O)N1Cc1ccc(Cl)cc1 | 66.5% | 43.2% | -30.6% (active) | 17.6% | 18.1% | 30.9% | 79.9% | 14.9%
10 | COc1ccc(N2CCC(=O)NC2=S)cc1 | 102% | 101% | 109% | 96.8% | 95.2% | 105% | 95.9% | 106%
11 | O=C(OCc1ccc2cccc(O)c2n1)N1CCN(C(=O)c2cc3cc(F)ccc3[nH]2)CC1 | -68.3% (active) | -57.4% (active) | -89.8% (active) | -62.8% (active) | -28% (active) | -78.8% (active) | -4.94% (active) | -48.1% (active)
12 | COc1ccc(-c2nc(SCC(C)C)nc(N/N=C\c3ccc(F)cc3)c2C#N)cc1 | 80.7% | 89.9% | 92.5% | 67.9% | 81.2% | 60% | 104% | 97.4%
13 | COc1cc2c(c(OC)c1OC)C(=O)CC(c1cccc(NC(=O)c3ccc(Br)cc3)c1)O2 (stereo not given) | 10% | 15.7% | -18.3% (active) | 25.4% | 23.4% | 23.4% | 72.7% | 31.6%
14 | O=C(O)CCCN1C(=O)/C(=C/C(Cl)=C/c2ccccc2)SC1=S | 45.3% | 7.71% (active) | -14.9% (active) | 7.33% (active) | 14.2% | -54.2% (active) | 5.79% (active) | 13.6%
15 | CCOC(=O)c1c(NC(=O)c2ccc(C(C)C)cc2)sc2c(CN(C)C)c(O)ccc12 | 61% | 89.7% | 21.3% | -58.6% (active) | 15.2% | 4.82% (active) | -55.8% (active) | 1.36% (active)
16 | C/C(=C(/c1ccc(Cl)cc1)c1ccc(OCCN2CCCC2)cc1)c1ccc(Cl)cc1 | 59.5% | 96.5% | 89.6% | 54.6% | 34.1% | 50.4% | 102% | 52.4%
17 | COc1cc(-c2cc(-c3cccs3)c(C#N)c(N3CCOCC3)n2)cc(OC)c1OC | 89% | 75.8% | 92.8% | 4.28% (active) | 61.9% | 51.7% | 86.4% | 105%
18 | Cc1ccccc1Cn1cnc2ccc(-c3cc(NC(=O)c4ccc(NC5CCN(C)CC5)cc4)n[nH]3)cc21 | 92.2% | 68.2% | 61% | 93.1% | 77.1% | 48.8% | 90.5% | 39.6%
19 | Cc1cc2c(O)c(-c3cc(Cl)ccc3Cl)c3sc(=O)oc3c2cc1C | 32.4% | 81.7% | 47.3% | 57.8% | 60.9% | 36.2% | 102% | 59.1%
20 | COc1ccc2c(c1)c(-c1noc(C(=O)c3cn(C)c4ccc(Br)cc34)n1)cn2C | 90% | 99.3% | 114% | 105% | 93% | 92.4% | 100% | 106%
21 | CCN1CCN(Cc2cn(CC(=O)Nc3ccc4c(ccn4Cc4ccccc4)c3)nn2)CC1 | 91.1% | 96.1% | 97.7% | 99.3% | 99.5% | 99.2% | 110% | 101%
22 | CN[C@]12CC3(C=CC(=O)C=C3)O[C@@]1(Cc1ccc(OC)cc1)N(C)C(=O)N2 | 16.6% | 41.5% | 1.71% (active) | 11.1% | 23.3% | -35.2% (active) | 32.7% | 9.7% (active)
23 | C#COc1cccc(Nc2ncnc3ncc(NC(=O)CCl)cc23)c1 | 30.5% [6.25 µM] | 28.6% [6.25 µM] | 17.1% [6.25 µM] | -55.1% [6.25 µM] (active) | -0.408% [6.25 µM] (active) | -32.6% [6.25 µM] (active) | 51.5% [6.25 µM] | 15.7% [6.25 µM]
24 | OCc1cccc(-c2ccc3ncc(-c4nc(NC5CC5)ncc4F)n3c2)c1 | -2.9% (active) | -7.54% (active) | -31.7% (active) | 0.326% (active) | -19.3% (active) | 1.41% (active) | -0.971% (active) | -18.8% (active)
25 | CN(C)Cc1ccc(NC(=O)c2cncc(C#Cc3cnc(N)c4ncccc34)c2)cc1F | 105% | 132% | -89.3% (active) | 96.9% | -46% (active) | 81.4% | 91% | -83.3% (active)
26 | Clc1ccc2c(c1)N(c1ncnc3ccc(-c4cnc5[nH]ncc5c4)cc13)CC2 | 0.466% (active) | 22.6% | 31.1% | 47.4% | 18.2% | 35.8% | 36.6% | 36.4%
27 | Brc1ccc(-n2cc(-c3nn[nH]n3)c(-c3cccs3)n2)cc1 | 95.6% | 95.3% | 106% | 102% | 90.1% | 91.5% | 105% | 103%
28 | COc1cc2c(c(OC)c1OC)CCC(c1cccc(C(=O)Nc3cccc(Br)c3)c1)O2 (stereo not given) | 40.6% | 80.8% | 69.6% | 79.6% | 77.8% | 55% | 103% | 81.2%
29 | C=C1C(=O)O[C@H]2[C@H]1CC/C(COC(=O)NCc1ccc(Cn3c(=O)sn(CCI)c3=O)cc1)=C\CC[C@@]1(C)O[C@@H]21 | 27.1% | 69.8% | 57.1% | -2.89% (active) | 24.7% | 20% | 107% | 91.5%
30 | Cn1c(=O)c2c(nc(NC3=NS(=O)(=O)c4ccccc43)n2CC(=O)N2CCc3ccccc32)n(C)c1=O | 91.3% | 91.7% | 101% | 95.2% | 103% | 97.9% | 96.9% | 107%
